Reference: PubChem BioAssay AID1851 (National Center for Advancing Translational Sciences (NCATS), 2009)
In all, about 16,000 compounds went through this assay and about 2,600 (16%) were called active. About 20% were inconclusive and are not listed. The list is a sample of the results. Values without a mark were called inactive. The call rests on the fitted dose curve; in most records, active means well fitted curve in the direction sought with a large enough effect; inconclusive means small, poorly fitted or top-dose-only effect, or effect the other way; inactive means no such curve, though single readings can be large or run the other way.
On the % scale 0 is the no-effect control and ±100 the full control effect.

What follows are molecules tested against Cytochrome P450 2D6 (Homo sapiens) (UniProt P10635) (assay: Cytochrome panel assay with activity outcomes). Conditions: recombinant CYP, pro-luciferin dealkylation, luminescence, p450-cyp2d6; series mostly up to 57.1 µM.
Chain of Cytochrome P450 2D6 (Homo sapiens) (P10635 whole entry, looked up): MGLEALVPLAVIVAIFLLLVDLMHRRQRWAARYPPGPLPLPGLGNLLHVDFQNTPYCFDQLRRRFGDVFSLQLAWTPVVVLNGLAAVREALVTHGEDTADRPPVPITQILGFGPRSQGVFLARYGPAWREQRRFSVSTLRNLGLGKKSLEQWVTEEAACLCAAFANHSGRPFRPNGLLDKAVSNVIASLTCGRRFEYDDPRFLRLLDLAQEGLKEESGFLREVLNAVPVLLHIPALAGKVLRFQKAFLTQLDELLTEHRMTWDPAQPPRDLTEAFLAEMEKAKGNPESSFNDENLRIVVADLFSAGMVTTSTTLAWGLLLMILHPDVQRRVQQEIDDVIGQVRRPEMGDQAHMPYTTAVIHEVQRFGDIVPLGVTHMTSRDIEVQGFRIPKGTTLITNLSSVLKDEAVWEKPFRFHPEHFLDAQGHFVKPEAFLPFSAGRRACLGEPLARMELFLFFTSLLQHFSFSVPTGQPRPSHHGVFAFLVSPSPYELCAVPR
Molecule `NC(Cc1ccccc1)=NCC(=O)O` has an activity, negative = inhibition of 9.41% [at 11.4 µM]. `Cc1noc(C)c1-c1nc(Nc2ccc(F)cc2)c2ccccc2n1` was tested, and the AC50 was “inactive”. With `c1cn(-c2ccnc(-c3ccc4c(c3)OCO4)n2)cn1` the AC50 was 3.16 µM (active). In the case of `CN1CCN(c2ncc3nc(-c4ccc(Cl)cc4)c(=O)n(Cc4cccs4)c3n2)CC1`, the AC50 is reported as “inactive”. `CCc1ccc(N(C(=O)c2csnn2)C(C(=O)NC(C)(C)C)c2ccncc2)cc1` (stereo not given) was tested, and the AC50 was “inactive”. With `Cc1ccc(C(C(=O)NCc2ccco2)N(C(=O)CNC(=O)c2cccs2)c2ccc(C)cc2C)cc1` (stereo not given) the AC50 was “inactive”. `C[C@@]1(C(NC(=O)c2ccc(-c3ccccc3)cc2)c2ccc(Cl)cc2)C[C@H]1C1CCCCC1` (stereo not given in full) was tested, and the AC50 was “inactive”. For `Cc1cc(C)cc(NC(=O)C/C(N)=N/O)c1`, the AC50 was “inactive”. In the case of `Cc1ccc2nc(N/N=C\c3cccc(C)n3)cc(C)c2c1`, the AC50 is reported as 3.16 µM (active). For `CC(C)OCCCN1CN(S(=O)(=O)c2cccc(Cl)c2)c2nc3ccccc3nc21`, the AC50 was “inactive”. In the case of `O=C1NC(=S)N/C1=C/c1cccc([N+](=O)[O-])c1O`, the AC50 is reported as “inactive”. With `Cc1ccc(C(=O)NC(=S)Nc2cc(-c3nc4ccccc4s3)ccc2C)cc1` the AC50 was “inactive”. In the case of `Cc1nnc(-c2cnn(-c3ccccc3)c2N)n1Cc1ccccc1`, the AC50 is reported as “inactive”. `COc1ccc(/C=C/C(=O)Nc2cc(C(F)(F)F)ccc2Cl)cc1` was tested, and the AC50 was 2.82 µM (active). In the case of `COc1ccc([C@@H](Nc2ccccn2)c2cc(C(C)(C)C)cc(C(C)(C)C)c2O)cc1`, the activity, negative = inhibition is reported as -16.7% [at 11.4 µM]. In the case of `CC(=O)N1N=C(c2cccc([N+](=O)[O-])c2)OC1c1ccc(Cl)cc1Cl` (stereo not given), the AC50 is reported as “inactive”. `COc1ccccc1CC(=O)Nc1cc2oc3ccccc3c2cc1OC` was tested, and the AC50 was “inactive”. For `O=C(CSc1nnc2sc3ccccc3n12)NCc1ccco1`, the AC50 was “inactive”. With `CCOC(=O)c1c(C)nc2c(c1-c1ccc(OC)cc1)C(=O)CC(C)(C)C2` the AC50 was “inactive”. `COc1ccc(OC)c(NC(=O)CC(Cc2ccccc2OC)C(=O)O)c1` (stereo not given) was tested, and the AC50 was “inactive”. `COc1ccc2c(c1)C(=O)N(CCc1ccc(S(=O)(=O)NC(=O)NC3CCCCC3)cc1)C(=O)C2(C)C` was tested, and the activity, negative = inhibition was 2.46% [at 25.6 µM]. In the case of `CCn1c2ccccc2c2cc(NC(=O)C(C)Oc3ccc(OC)cc3)ccc21` (stereo not given), the AC50 is reported as “inactive”. For `CC(=O)CSc1nnc(Cc2ccc([N+](=O)[O-])cc2)o1`, the AC50 was “inactive”. `OC[C@@H]1O[C@@H](O)[C@H](N=Cc2ccc3c(c2)OCO3)[C@@H](O)[C@@H]1O` showed an activity, negative = inhibition of 0.161% [at 11.4 µM]. In the case of `CC(Sc1nnc(C(C)N(C)C)n1-c1ccc(Cl)cc1)C(=O)Nc1ccc2c(c1)OCO2` (stereo not given), the AC50 is reported as 14.1 µM (active). In the case of `COc1cc(/C=N\NC(=O)C2C(=O)NCC2c2ccccc2)cc(OC)c1O` (stereo not given), the AC50 is reported as “inactive”. `N#C/C(=C\Nc1ccccn1)C(=O)C1CC1` was tested, and the activity, negative = inhibition was 5.79% [at 11.4 µM]. In the case of `CC(=O)OCc1c(C(F)(F)F)nn(C)c1Sc1ccccc1`, the AC50 is reported as “inactive”. Work on `c1ccc(NN(Cc2cnccn2)c2ccccc2)cc1` yielded an activity, negative = inhibition of -16.2% [at 11.4 µM]. In the case of `O=C(c1ccc(S(=O)(=O)N2CCCCCC2)cc1)N1CCC(CN2C(=O)c3cccc4cccc(c34)C2=O)CC1`, the AC50 is reported as “inactive”. With `COCCCNC(=O)CCC(=O)Nc1ccc2nc(N3CCOCC3)cc(C)c2c1` the AC50 was “inactive”. For `CC(=O)OC[C@@H]1O[C@@H](O/N=C2/C[C@@H](O)[C@@H](O)[C@@H]3[C@@H]4C(=O)N(Cc5ccccc5)C(=O)[C@H]4CC[C@H]23)[C@H](OC(C)=O)[C@H](OC(C)=O)[C@@H]1OC(C)=O`, the AC50 was 3.16 µM (active). `O=C(Nc1ccccc1)N1CCCC2(CCN(C(=O)c3ccco3)CC2)C1` was tested, and the AC50 was “inactive”. `COc1ccc(N2CCN(S(=O)(=O)c3ccc4c(c3)CCCC4)CC2)c([N+](=O)[O-])c1` was tested, and the AC50 was “inactive”. In the case of `C[C@@](N)(Cc1ccc(O)cc1)C(=O)O`, the AC50 is reported as “inactive”. For `Cc1cc(NC(=O)COC(=O)c2ccc(S(=O)(=O)N3CCCc4ccccc43)cc2)no1`, the AC50 was “inactive”. Work on `N=c1ccn2c(n1)O[C@H]1[C@@H](OP(=O)(O)O)[C@H](CO)O[C@H]12` yielded an activity, negative = inhibition of 10.3% [at 11.4 µM]. In the case of `CCN(CCO)Cc1csc2cccc(Br)c12`, the AC50 is reported as 15.8 µM (active). `O=C(O)[C@@H]1CCCNC1` showed an activity, negative = inhibition of 5.9% [at 25.6 µM]. In the case of `COc1ccc(-n2c(C)n[nH]c2=O)cc1`, the AC50 is reported as “inactive”. For `CN1CCN(c2ncc3ncc(=O)n(Cc4cccs4)c3n2)CC1`, the AC50 was “inactive”. `CC(C)OC(=O)CSc1nc(-c2ccc(F)cc2)nc2ccc(F)cc12` was tested, and the AC50 was “inactive”. With `Cc1ccccc1S(=O)(=O)Oc1ccccc1C(=O)Oc1ccccc1` the AC50 was “inactive”. For `COc1ccc(NC(=S)N(CCc2nc3cc(C)c(C)cc3[nH]2)Cc2cccnc2)cc1`, the AC50 was 11.2 µM (active). With `CC(C)c1ccc(OCc2ccc(C(=O)N3CCN(c4ccccn4)CC3)cc2)cc1` the AC50 was “inactive”. `O=C(c1cccc(F)c1)N1CCC2(CCCN(c3ccc(-c4ccccc4)cc3)C2)CC1` was tested, and the AC50 was “inactive”. With `Cc1ccc2[nH]c3c(N4CCc5ccccc5C4)ncnc3c2c1` the AC50 was 0.708 µM (active). With `CN1CC[C@@]2(CCCN(C(=O)c3cccn3C)C2)C1` the AC50 was “inactive”. `CC(=O)NCCNc1ncncc1-c1ccccc1C(F)(F)F` was tested, and the AC50 was “inactive”. In the case of `COc1cc(/C=C(/NC(=O)c2ccccc2)C(=O)Nc2ccccc2)c([N+](=O)[O-])cc1OC`, the AC50 is reported as “inactive”. With `N#C/C(=C\c1ccc(O)c(O)c1)C(=O)OCCc1cccs1` the AC50 was 12.6 µM (active). For `COc1ccccc1OCCn1cc(C(=O)c2ccco2)c2ccccc21`, the AC50 was “inactive”. For `CNCCc1ccccn1`, the AC50 was “inactive”. With `Cc1nn(CCc2n[nH]c(=S)n2-c2ccc(F)c(Cl)c2)c(C)c1[N+](=O)[O-]` the AC50 was “inactive”. `O=C(Nc1cccc(F)c1)N1CC[C@@]2(CCCN(C(=O)c3cc(C(F)(F)F)cc(C(F)(F)F)c3)C2)C1` was tested, and the AC50 was “inactive”. For `CNC(=O)c1c(I)c(C(=O)NCC(=O)Nc2c(I)c(C(=O)O)c(I)c(C(=O)NCCO)c2I)c(I)c(N(C)C(C)=O)c1I`, the AC50 was “inactive”. In the case of `O=C(Nc1cc(C(=O)Nc2ccc(S(=O)(=O)O)cc2S(=O)(=O)O)cc(C(=O)Nc2ccc(S(=O)(=O)O)cc2S(=O)(=O)O)c1)Nc1cc(C(=O)Nc2ccc(S(=O)(=O)O)cc2S(=O)(=O)O)cc(C(=O)Nc2ccc(S(=O)(=O)O)cc2S(=O)(=O)O)c1`, the AC50 is reported as “inactive”. For `CN1CCN([C@@H]2Cc3ccccc3Sc3ccc(Cl)cc32)CC1`, the AC50 was 0.398 µM (active). For `CCS(=O)(=O)c1ccc2c(c1)N(S(C)(=O)=O)CC(C(=O)NCCOC)O2` (stereo not given), the AC50 was “inactive”. In the case of `C/C(=N\Nc1nc(N)cc(Cl)n1)c1cccc([N+](=O)[O-])c1`, the AC50 is reported as “inactive”. Work on `O=c1[nH]c(=O)n([C@@H]2C[C@H](O)[C@H](CO)O2)cc1I` yielded an activity, negative = inhibition of 3.14% [at 25.6 µM]. In the case of `O=CN[C@@H](Cc1cnc[nH]1)C(=O)O`, the activity, negative = inhibition is reported as -4.29% [at 11.4 µM]. In the case of `Cc1nc(SCC(=O)Nc2c(C)nn(C)c2C)c2cnn(-c3ccccc3)c2n1`, the AC50 is reported as “inactive”. With `COc1cccc(N=Cc2c[nH][nH]c2=O)c1` the AC50 was “inactive”. With `O=c1c2ccccc2c(-c2ccccc2)nn1Cc1ccc(Cl)cc1` the AC50 was 11.2 µM (active). Work on `O=C(C[N+]1(c2ccccc2)CCOCC1)c1ccccc1` yielded an activity, negative = inhibition of -6.92% [at 11.4 µM]. `O=C(O)/C=C\c1ccc(O)c(O)c1` showed an activity, negative = inhibition of 4.2% [at 25.6 µM]. In the case of `COc1cc(C(=O)NC(=S)Nc2cccc(-c3cc4ccccc4oc3=O)c2)cc(OC)c1OC`, the AC50 is reported as “inactive”. With `O=C(Oc1ccc2ccccc2c1Br)N1CCCCCC1` the AC50 was “inactive”. In the case of `COc1ccc2c(c1)C(=O)N(c1ccccc1)C(=O)C2`, the AC50 is reported as “inactive”. `CC1(C)CC(=O)C2=C(C1)N(Cc1ccccc1)C(=O)C2(O)C(F)(F)F` (stereo not given) was tested, and the AC50 was “inactive”. With `CCOC(=O)Nc1ccc(NCc2ccc(F)cc2)nc1N` the AC50 was 31.6 µM (active). In the case of `CN(Cc1cc(Cl)cc(Cl)c1O)Cc1c(O)ccc2ccccc12`, the AC50 is reported as 1.26 µM (active). Work on `O=S(=O)(O)c1cc(N=Nc2cccc3ccccc23)c(O)c2ncccc12` yielded an activity, negative = inhibition of -9.94% [at 11.4 µM]. In the case of `O=C(CSc1nnnn1-c1ccccc1)NCc1cccs1`, the AC50 is reported as 2.51 µM (active). In the case of `O=c1c(-c2cccs2)nc2cnc(Oc3ccccc3)nc2n1Cc1cccs1`, the AC50 is reported as “inactive”. For `CC(=O)NNc1cccc(Cl)n1`, the AC50 was “inactive”. For `Cc1ccc(N2CCN(CCC(=O)O)CC2)cc1`, the activity, negative = inhibition was -9.16% [at 11.4 µM]. `COc1ncnc(NS(=O)(=O)c2ccc(N)cc2)c1OC` showed an activity, negative = inhibition of -2.5% [at 25.6 µM]. `O=C(Nc1ccc(Cl)cc1Cl)c1cccc(N2C(=O)C=CC2=O)c1` was tested, and the AC50 was “inactive”. With `c1csc(CNc2nc(-c3ccc4c(c3)OCO4)nc3ccccc23)c1` the AC50 was 10 µM (active). `CCOC(=O)N1CCN(C(=O)CSCc2ccc(Cl)cc2)CC1` was tested, and the AC50 was “inactive”. `O=C(O)c1ccc(C(=O)c2ccccc2)c(C(=O)O)c1` gave an activity, negative = inhibition of 14.9% [at 11.4 µM]. In the case of `Cc1cc(C)cc(-n2nnc(C(=O)NCc3ccccc3Cl)c2N)c1`, the AC50 is reported as “inactive”. `O=C=Nc1ccc(Cc2ccc(N=C=O)cc2)cc1` (tested in a mixture with another compound) gave an activity, negative = inhibition of 6.78% [at 11.4 µM]. For `COC(=O)c1cnn(C(=O)c2cc(OC)ccc2Br)c1N`, the AC50 was “inactive”. For `CCn1c(CCCc2nc3c([nH]2)c(=O)n(C)c(=O)n3C)nc2c1c(=O)n(C)c(=O)n2C`, the activity, negative = inhibition was 8.15% [at 11.4 µM]. For `COc1ccccc1NC(=O)c1ccc(-n2cccn2)nc1`, the AC50 was 7.94 µM (active). For `Nc1cc(C(=O)O)[nH]c(=O)n1`, the activity, negative = inhibition was 6.45% [at 11.4 µM]. Work on `CC(C)(C[C@@]1(C)NC(=O)NC1=O)OCc1ccccc1` yielded an activity, negative = inhibition of 1.81% [at 11.4 µM].
